Records with an inconclusive call do not appear. Calls of active or inactive are those of the source. The calls were made as follows: active = hit-call score of the fitted dose curve at least 0.9, where 1 is the maximum; inconclusive = response in the unintended direction; inactive = score below 0.9.
Assays:
[1] = target: human Dopamine Receptor D2 (DRD2), DRD2 (gene 1813) (UniProt P14416); assay: NVS_GPCR_hDRD2s: NovaScreen (NVS) G Protein-Coupled Receptor Assay for human Dopamine Receptor D2 (DRD2) (AID 2283266)
Sequence of human Dopamine Receptor D2 (DRD2), DRD2 (gene 1813) (P14416 whole entry, looked up): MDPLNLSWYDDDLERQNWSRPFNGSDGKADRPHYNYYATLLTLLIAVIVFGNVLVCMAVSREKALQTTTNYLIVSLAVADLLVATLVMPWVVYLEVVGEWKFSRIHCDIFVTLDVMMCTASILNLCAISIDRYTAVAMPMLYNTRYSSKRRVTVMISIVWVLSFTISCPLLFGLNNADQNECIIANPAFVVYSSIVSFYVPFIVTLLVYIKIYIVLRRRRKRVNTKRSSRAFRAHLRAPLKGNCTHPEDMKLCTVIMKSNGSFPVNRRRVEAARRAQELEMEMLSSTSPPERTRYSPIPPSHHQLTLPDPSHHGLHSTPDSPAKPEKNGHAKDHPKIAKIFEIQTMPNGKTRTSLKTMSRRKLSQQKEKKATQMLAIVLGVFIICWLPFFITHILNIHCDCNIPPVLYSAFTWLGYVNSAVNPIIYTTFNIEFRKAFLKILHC
In short: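 Test compound (25 uM, duplicate in the primary screen; concentration series at follow-up) competed with radioligand for human DRD2 in CHO-derived membrane protein. Filter-based scintillation counting was done 1.5 hours after dosing, with loss of signal analysed against DMSO.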

[2] = target: human Histamine 1 Receptor (H1), HRH1 (gene 3269) (UniProt P35367); assay: NVS_GPCR_hH1: NovaScreen (NVS) G Protein-Coupled Receptor Assay for human Histamine 1 Receptor (H1) (AID 2283268)
In short: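 Filter-based scintillation detection of radioligand binding to human H1, 1 h incubation; chemicals screened in duplicate at 25 uM, then concentration-response; signal loss relative to DMSO taken as activity.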

[3] = target: human Serotonin, 5-Hydroxytryptamine Receptor 6 (5HT6), HTR6 (gene 3362) (UniProt P50406); assay: NVS_GPCR_h5HT6: NovaScreen (NVS) G Protein-Coupled Receptor Assay for human Serotonin, 5-Hydroxytryptamine Receptor 6 (5HT6) (AID 2283253)
Sequence of human Serotonin, 5-Hydroxytryptamine Receptor 6 (5HT6), HTR6 (gene 3362) (P50406 whole entry, looked up): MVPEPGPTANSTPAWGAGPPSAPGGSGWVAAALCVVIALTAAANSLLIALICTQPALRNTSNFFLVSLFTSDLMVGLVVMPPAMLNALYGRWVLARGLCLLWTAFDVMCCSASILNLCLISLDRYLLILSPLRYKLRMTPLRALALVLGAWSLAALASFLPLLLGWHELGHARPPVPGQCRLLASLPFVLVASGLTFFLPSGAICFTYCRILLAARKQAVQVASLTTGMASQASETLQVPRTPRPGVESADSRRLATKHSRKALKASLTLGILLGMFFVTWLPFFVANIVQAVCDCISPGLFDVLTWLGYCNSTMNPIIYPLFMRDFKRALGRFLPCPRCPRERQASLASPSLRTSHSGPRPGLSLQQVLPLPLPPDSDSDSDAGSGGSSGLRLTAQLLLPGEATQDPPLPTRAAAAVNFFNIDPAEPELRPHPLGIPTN
In short: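 Filter scintillation counting of radioligand displacement from HEK293-expressed 5HT6, 1 hour post-dose, with loss of signal relative to DMSO. Single 25 uM duplicates first, with concentration series for confirmation.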

[4] = target: human Adenosine A1 Receptor (AdoRA1), ADORA1 (gene 134) (UniProt P30542); assay: NVS_GPCR_hAdoRA1: NovaScreen (NVS) G Protein-Coupled Receptor Assay for human Adenosine A1 Receptor (AdoRA1) (AID 2283254)
Sequence of human Adenosine A1 Receptor (AdoRA1), ADORA1 (gene 134) (P30542 whole entry, looked up): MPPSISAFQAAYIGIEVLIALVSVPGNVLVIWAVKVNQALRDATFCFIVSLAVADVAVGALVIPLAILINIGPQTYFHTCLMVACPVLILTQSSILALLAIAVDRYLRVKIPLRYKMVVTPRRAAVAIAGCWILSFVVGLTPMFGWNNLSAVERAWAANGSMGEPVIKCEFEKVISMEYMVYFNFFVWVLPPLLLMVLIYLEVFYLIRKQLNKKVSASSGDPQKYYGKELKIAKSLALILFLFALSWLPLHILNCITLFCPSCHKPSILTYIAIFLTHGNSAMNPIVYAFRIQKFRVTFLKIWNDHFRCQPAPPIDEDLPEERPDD
In short: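 Hum. cortical membranes + radioligand, cmpd 1 h; filtration, scintillation count. Readout = decrease vs DMSO. Primary 25 uM dup; hits → conc. series.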

[5] = target: human Serotonin, 5-Hydroxytryptamine Receptor 7 (5HT7), HTR7 (gene 3363) (UniProt P34969); assay: NVS_GPCR_h5HT7: NovaScreen (NVS) G Protein-Coupled Receptor Assay for human Serotonin, 5-Hydroxytryptamine Receptor 7 (5HT7) (AID 2283255);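 also: hits reduce specific radioligand binding relative to DMSO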
Sequence of human Serotonin, 5-Hydroxytryptamine Receptor 7 (5HT7), HTR7 (gene 3363) (P34969 whole entry, looked up): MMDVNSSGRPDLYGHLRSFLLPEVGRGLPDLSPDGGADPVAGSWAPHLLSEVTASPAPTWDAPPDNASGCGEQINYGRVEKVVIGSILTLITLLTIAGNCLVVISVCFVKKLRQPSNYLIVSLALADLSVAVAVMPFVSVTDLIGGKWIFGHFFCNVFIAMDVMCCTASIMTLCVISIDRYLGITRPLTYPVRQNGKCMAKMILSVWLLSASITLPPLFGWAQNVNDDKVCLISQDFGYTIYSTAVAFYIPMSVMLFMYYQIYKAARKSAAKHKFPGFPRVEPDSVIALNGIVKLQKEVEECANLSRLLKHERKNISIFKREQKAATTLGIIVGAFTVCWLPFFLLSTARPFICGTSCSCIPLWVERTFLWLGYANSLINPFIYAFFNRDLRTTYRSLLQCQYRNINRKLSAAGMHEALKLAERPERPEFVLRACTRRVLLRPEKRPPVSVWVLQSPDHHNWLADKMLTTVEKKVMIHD
In short: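 Filter-bound radioactivity counted after 1 h, with loss of specific radioligand binding fitted against DMSO. Membrane protein came from CHO cells expressing human 5HT7. Chemicals were tested first at 25 uM in duplicate, then in concentration series if active.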

[6] = target: human Adenosine A2a Receptor (AdoRA2a), ADORA2A (gene 135) (UniProt P29274); assay: NVS_GPCR_hAdoRA2a: NovaScreen (NVS) G Protein-Coupled Receptor Assay for human Adenosine A2a Receptor (AdoRA2a) (AID 2283256)
Sequence of human Adenosine A2a Receptor (AdoRA2a), ADORA2A (gene 135) (P29274 whole entry, looked up): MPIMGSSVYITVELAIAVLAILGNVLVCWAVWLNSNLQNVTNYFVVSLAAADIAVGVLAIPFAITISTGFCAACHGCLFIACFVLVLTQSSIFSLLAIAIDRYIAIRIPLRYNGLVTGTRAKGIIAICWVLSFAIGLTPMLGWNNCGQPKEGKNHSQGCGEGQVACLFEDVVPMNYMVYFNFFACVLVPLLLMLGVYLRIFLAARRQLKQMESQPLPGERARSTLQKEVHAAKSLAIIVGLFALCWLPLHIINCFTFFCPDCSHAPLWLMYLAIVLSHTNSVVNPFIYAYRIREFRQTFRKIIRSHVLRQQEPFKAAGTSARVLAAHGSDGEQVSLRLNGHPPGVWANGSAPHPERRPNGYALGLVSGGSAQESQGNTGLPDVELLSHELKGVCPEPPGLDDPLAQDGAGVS
In short: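 Compounds screened in duplicate at 25 uM, with actives followed up in concentration series, for displacement of a radioligand from HEK293-derived receptor protein. Bound counts read by filter scintillation at 1.5 hours, DMSO as baseline.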

[7] = target: human Adrenergic, Beta 1 Receptor (Adrb1), ADRB1 (gene 153) (UniProt P08588); assay: NVS_GPCR_hAdrb1: NovaScreen (NVS) G Protein-Coupled Receptor Assay for human Adrenergic, Beta 1 Receptor (Adrb1) (AID 2283258)
Sequence of human Adrenergic, Beta 1 Receptor (Adrb1), ADRB1 (gene 153) (P08588 whole entry, looked up): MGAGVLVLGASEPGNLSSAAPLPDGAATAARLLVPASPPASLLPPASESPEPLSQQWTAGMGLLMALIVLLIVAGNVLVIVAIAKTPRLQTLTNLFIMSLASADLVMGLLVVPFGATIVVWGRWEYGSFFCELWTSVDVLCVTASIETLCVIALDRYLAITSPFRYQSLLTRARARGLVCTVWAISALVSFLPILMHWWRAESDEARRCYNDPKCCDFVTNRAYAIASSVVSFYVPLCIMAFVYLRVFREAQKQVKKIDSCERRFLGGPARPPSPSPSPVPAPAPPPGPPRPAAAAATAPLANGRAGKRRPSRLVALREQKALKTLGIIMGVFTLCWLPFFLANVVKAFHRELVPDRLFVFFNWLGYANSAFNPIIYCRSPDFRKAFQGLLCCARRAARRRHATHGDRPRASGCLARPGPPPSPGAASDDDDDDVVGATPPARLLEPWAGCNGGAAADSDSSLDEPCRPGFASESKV
In short: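 Membranes/protein extracted from human neuroepithelioma cells, radioligand competition binding read by filtration and scintillation 2 h post-dose. Single 25 uM duplicate screen, then concentration-response follow-up; DMSO as negative control.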

[8] = target: human Adrenergic, Alpha 2c Receptor (Adra2C), ADRA2C (gene 152) (UniProt P18825); assay: NVS_GPCR_hAdra2C: NovaScreen (NVS) G Protein-Coupled Receptor Assay for human Adrenergic, Alpha 2c Receptor (Adra2C) (AID 2283259)
Sequence of human Adrenergic, Alpha 2c Receptor (Adra2C), ADRA2C (gene 152) (P18825 whole entry, looked up): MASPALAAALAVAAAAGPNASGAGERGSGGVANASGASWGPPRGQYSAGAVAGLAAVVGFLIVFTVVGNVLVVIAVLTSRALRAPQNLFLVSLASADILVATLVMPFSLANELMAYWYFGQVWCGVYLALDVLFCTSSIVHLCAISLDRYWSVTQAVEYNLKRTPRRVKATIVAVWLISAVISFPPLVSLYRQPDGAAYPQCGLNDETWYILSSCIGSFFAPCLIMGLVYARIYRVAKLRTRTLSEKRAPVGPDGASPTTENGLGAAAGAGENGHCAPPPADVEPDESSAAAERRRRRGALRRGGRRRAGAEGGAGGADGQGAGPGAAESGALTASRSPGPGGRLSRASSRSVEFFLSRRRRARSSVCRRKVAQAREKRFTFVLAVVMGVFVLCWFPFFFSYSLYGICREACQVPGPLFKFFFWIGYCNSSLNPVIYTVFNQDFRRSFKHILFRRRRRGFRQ
In short: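 Screened first in duplicate at 25 uM, with actives then run as concentration series. Membranes from Sf9 cells were exposed for 1 h, and displacement of radioligand was counted after filtration, using DMSO as baseline.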

[9] = target: Beta-2 adrenergic receptor (Homo sapiens) (UniProt P07550); assay: NVS_GPCR_hAdrb2: NovaScreen (NVS) G Protein-Coupled Receptor Assay for human Adrenergic, Beta 2 Receptor (Adrb2) (AID 2283261)
In short: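 Compounds screened in duplicate at 25 uM, then actives in concentration series. Human beta-2 receptor from CHO material, cell-free; radioligand displacement after 1 h measured by filtration and scintillation against DMSO baseline.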

[10] = target: human Adrenergic, Beta 3 Receptor (Adrb3), ADRB3 (gene 155) (UniProt P13945); assay: NVS_GPCR_hAdrb3: NovaScreen (NVS) G Protein-Coupled Receptor Assay for human Adrenergic, Beta 3 Receptor (Adrb3) (AID 2283262)
Sequence of human Adrenergic, Beta 3 Receptor (Adrb3), ADRB3 (gene 155) (P13945 whole entry, looked up): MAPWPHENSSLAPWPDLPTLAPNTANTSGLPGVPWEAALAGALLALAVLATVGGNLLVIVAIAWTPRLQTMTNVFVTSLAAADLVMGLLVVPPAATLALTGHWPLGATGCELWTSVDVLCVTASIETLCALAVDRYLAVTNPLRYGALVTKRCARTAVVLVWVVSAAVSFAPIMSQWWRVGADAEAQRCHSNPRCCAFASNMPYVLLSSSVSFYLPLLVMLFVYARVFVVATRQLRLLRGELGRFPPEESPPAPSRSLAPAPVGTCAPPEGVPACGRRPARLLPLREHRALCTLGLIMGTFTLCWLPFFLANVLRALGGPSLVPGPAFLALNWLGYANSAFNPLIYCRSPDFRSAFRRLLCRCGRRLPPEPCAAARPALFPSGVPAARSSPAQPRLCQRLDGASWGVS
In short: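 A cell-free filter binding assay read by scintillation counting, with displacement of a specific radioligand measured after 1 hour. The receptor source was SK-N-MC extracts (cells pretreated with isoproterenol and 8-bromo-cAMP). Compounds were first tested at 25 uM in duplicate and then in concentration series.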

[11] = target: Type-1 angiotensin II receptor (Homo sapiens) (UniProt P30556); assay: NVS_GPCR_hAT1: NovaScreen (NVS) G Protein-Coupled Receptor Assay for human Angiotensin II receptor type 1 (AT1) (AID 2283263)
In short: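 Hits from a 25 uM duplicate screen (threshold e.g. 30% inhibition) were run in concentration-response with 50 uM top concentration. Displacement of specific radioligand from KAN-TS membrane preparations measured after 3 h by filter scintillation, DMSO as baseline.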

[12] = target: human Dopamine Receptor D4.4 (DRD4.4), DRD4 (gene 1815) (UniProt P21917); assay: NVS_GPCR_hDRD4.4: NovaScreen (NVS) G Protein-Coupled Receptor Assay for human Dopamine Receptor D4.4 (DRD4.4) (AID 2283264)
In short: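 Filter-binding assay with a tritiated or iodinated ligand, cell-free receptor prepared from CHO, 1 hour. Loss of bound radioactivity versus DMSO; single 25 uM duplicate screen, then concentration-response for actives.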

[13] = target: human Endothelin Receptor Type B (ETB), EDNRB (gene 1910) (UniProt P24530); assay: NVS_GPCR_hETB: NovaScreen (NVS) G Protein-Coupled Receptor Assay for human Endothelin Receptor Type B (ETB) (AID 2283267)
In short: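 Filter-based scintillation readout of radioligand displacement, 4 h, using membranes from human astrocytoma cells. Actives from a 25 uM duplicate screen were retested in concentration-response (top 50 uM) relative to DMSO baseline.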

[14] = target: D(1A) dopamine receptor (Homo sapiens) (UniProt P21728); assay: NVS_GPCR_hDRD1: NovaScreen (NVS) G Protein-Coupled Receptor Assay for human Dopamine Receptor D1 (DRD1) (AID 2283269)
Sequence of D(1A) dopamine receptor (Homo sapiens) (P21728 whole entry, looked up): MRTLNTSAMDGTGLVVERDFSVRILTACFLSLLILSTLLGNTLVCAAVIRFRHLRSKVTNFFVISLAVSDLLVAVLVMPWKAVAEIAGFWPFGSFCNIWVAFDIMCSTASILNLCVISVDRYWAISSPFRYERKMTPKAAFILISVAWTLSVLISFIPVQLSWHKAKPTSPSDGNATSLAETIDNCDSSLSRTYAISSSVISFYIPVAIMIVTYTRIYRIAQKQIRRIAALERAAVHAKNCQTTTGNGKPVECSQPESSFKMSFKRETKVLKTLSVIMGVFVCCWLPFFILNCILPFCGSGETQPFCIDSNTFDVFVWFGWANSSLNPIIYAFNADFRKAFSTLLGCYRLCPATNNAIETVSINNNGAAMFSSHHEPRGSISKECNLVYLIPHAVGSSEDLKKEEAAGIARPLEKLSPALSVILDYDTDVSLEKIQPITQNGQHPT
In short: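 HEK293-derived receptor preparation; radioligand competitive displacement; 1 h; filtration + scintillation counting. DMSO = negative control/baseline. Primary: 25 uM, duplicate; secondary: concentration–response for actives.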

[15] = target: Muscarinic acetylcholine receptor M1 (Homo sapiens) (UniProt P11229); assay: NVS_GPCR_hM1: NovaScreen (NVS) G Protein-Coupled Receptor Assay for human Muscarinic, M1 Receptor (AID 2283270)
In short: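 Actives from a duplicate 25 uM single-point screen were retested in concentration series. Binding measured as displacement of a radioligand from CHO-derived receptor preparation, 1 h incubation, filtration and scintillation counting, analysed as signal loss against DMSO.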

[16] = target: Muscarinic acetylcholine receptor M2 (Homo sapiens) (UniProt P08172); assay: NVS_GPCR_hM2: NovaScreen (NVS) G Protein-Coupled Receptor Assay for human Muscarinic, M2 Receptor (AID 2283273)
Sequence of Muscarinic acetylcholine receptor M2 (Homo sapiens) (P08172 whole entry, looked up): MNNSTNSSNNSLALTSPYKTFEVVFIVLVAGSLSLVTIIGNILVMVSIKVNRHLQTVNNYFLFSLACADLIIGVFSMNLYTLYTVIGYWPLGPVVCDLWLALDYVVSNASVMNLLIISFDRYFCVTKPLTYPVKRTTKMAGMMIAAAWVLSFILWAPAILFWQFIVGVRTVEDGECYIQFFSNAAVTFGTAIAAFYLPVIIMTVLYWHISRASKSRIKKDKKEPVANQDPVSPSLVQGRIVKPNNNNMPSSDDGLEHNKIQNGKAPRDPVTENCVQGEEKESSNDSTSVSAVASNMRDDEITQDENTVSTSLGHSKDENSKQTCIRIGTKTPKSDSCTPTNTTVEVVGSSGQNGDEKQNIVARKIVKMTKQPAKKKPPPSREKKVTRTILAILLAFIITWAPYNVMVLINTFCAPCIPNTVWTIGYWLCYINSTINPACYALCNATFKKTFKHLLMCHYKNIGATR
In short: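 Radioligand competition binding, cell-free, receptor from CHO; 1 h incubation; scintillation detection. Primary testing at 25 uM in duplicate.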

[17] = target: human Muscarinic, M4 Receptor, CHRM4 (gene 1132) (UniProt P08173); assay: NVS_GPCR_hM4: NovaScreen (NVS) G Protein-Coupled Receptor Assay for human Muscarinic, M4 Receptor (AID 2283274)
In short: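 Filter-based scintillation counting of radioligand bound to CHO-expressed human M4 preparations after 1 h; loss of signal fitted versus DMSO. Initial duplicate testing at 25 uM, concentration-response follow-up for actives.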

[18] = target: human Leukotriene B4 Receptor 1 (LTB4-BLT1), LTB4R (gene 1241) (UniProt Q15722); assay: NVS_GPCR_hLTB4_BLT1: NovaScreen (NVS) G Protein-Coupled Receptor Assay for human Leukotriene B4 Receptor 1 (LTB4-BLT1) (AID 2283271)
Sequence of human Leukotriene B4 Receptor 1 (LTB4-BLT1), LTB4R (gene 1241) (Q15722 whole entry, looked up): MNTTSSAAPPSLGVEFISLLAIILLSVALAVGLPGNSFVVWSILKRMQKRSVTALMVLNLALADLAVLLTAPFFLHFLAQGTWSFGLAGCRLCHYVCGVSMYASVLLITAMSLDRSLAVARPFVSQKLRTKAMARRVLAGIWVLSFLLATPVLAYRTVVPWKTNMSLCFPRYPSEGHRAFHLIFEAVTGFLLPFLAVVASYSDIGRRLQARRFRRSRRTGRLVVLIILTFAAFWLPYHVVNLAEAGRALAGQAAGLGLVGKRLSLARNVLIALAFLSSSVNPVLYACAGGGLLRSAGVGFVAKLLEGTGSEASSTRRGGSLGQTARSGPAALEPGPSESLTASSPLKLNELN
In short: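 Cell-free human neutrophil receptor preparation, 1 h exposure, radioligand binding read by filter scintillation counting. Single 25 uM duplicate screen, then concentration series topping at 50 uM; binding loss scored against DMSO baseline.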

For `Cc1cc(-c2ccc(N)c(C)c2)ccc1N`, the outcome [1] was “inactive” and the outcome [2] was “inactive”.

For `Oc1ccc(C(c2ccc(O)cc2)(C(F)(F)F)C(F)(F)F)cc1`, the AC50 [3] was 0.352 µM (active), the AC50 [4] was 16.6 µM (active) and the AC50 [5] was 5.73 µM (active). The AC50 [6] was 25 µM (active), the AC50 [7] was 19.3 µM (active) and the AC50 [8] was 10.7 µM (active). The AC50 [9] was 25 µM (active), the outcome [10] was “inactive” and the outcome [11] was “inactive”. The AC50 [12] was 14.1 µM (active), the AC50 [1] was 9.39 µM (active) and the outcome [13] was “inactive”. The AC50 [14] was 2.86 µM (active), the AC50 [15] was 37 µM (active) and the outcome [16] was “inactive”. For the same molecule, the AC50 [17] was 32.5 µM (active).

In the case of `CN(C)c1nc(=O)n(C2CCCCC2)c(=O)n1C`, the outcome [9] is reported as “inactive”.

`O=C(O)C(F)(F)C(F)(F)C(F)(F)C(F)(F)C(F)(F)C(F)(F)C(F)(F)C(F)(F)C(F)(F)F` was tested, and the AC50 [5] was 16.4 µM (active), the AC50 [6] was 7.6 µM (active) and the AC50 [7] was 21.3 µM (active). For the same molecule, the AC50 [8] was 10.9 µM (active), the AC50 [12] was 25 µM (active) and the AC50 [14] was 16.8 µM (active).

For `C[C@]12CCC(=O)C=C1CC[C@@H]1[C@@H]2CC[C@]2(C)C(=O)CC[C@@H]12`, the outcome [5] was “inactive”.

In the case of `c1cc2ccc3cccc4ccc(c1)c2c34`, the outcome [10] is reported as “inactive”.

With `CCCCCCCCOC(=O)c1ccccc1C(=O)OCCCCCCCC` the outcome [7] was “inactive”.

For `Oc1ccc(Cl)cc1Cl`, the outcome [3] was “inactive”.

With `O=C(N[C@H]1CN2CCC1CC2)c1cc2ccoc2cn1` the AC50 [16] was 25 µM (active).

In the case of `CCNc1nc(NC(C)C)nc(SC)n1`, the AC50 [4] is reported as 13.7 µM (active) and the AC50 [6] is reported as 10 µM (active).

With `Cc1cc2c3c(c1)C(c1ccccc1)=N[C@@H](NC(=O)c1ccncc1)C(=O)N3CC2` the outcome [4] was “inactive” and the AC50 [5] was 25 µM (active).

In the case of `Cc1cccc(C)c1N`, the outcome [18] is reported as “inactive”.

In the case of `CC(C)(c1ccccc1)c1ccc(O)cc1`, the AC50 [3] is reported as 4.96 µM (active), the AC50 [4] is reported as 9.28 µM (active) and the AC50 [8] is reported as 9.37 µM (active). For the same molecule, the outcome [1] was “inactive”, the AC50 [14] was 25 µM (active) and the outcome [18] was “inactive”.

Reference: PubChem BioAssay (EPA / NIEHS)
